# Data from article PMC7862700, “An all-to-all approach to the identification of sequence-specific readers for epigenetic DNA modifications on cytosine”.
# Columns and labels:
# Assay in all cases: DAPPL (digital affinity profiling via proximity ligation, sequencing); 10 mM Tris-HCl pH 7.5, 50 mM NaCl, 1 mM DTT, 4% glycerol, room temperature, 30 min; GST-TFs on glutathione beads, 16-mer random dsDNA library, 0.1% formaldehyde crosslink after washing; high values mean tight binding
# FEV = target: T1, FEV (Homo sapiens, UniProt Q99581 1-238); conditions: protein: recombinant; tags: N-terminal GST; dsDNA, one strand shown
# T1 sequence: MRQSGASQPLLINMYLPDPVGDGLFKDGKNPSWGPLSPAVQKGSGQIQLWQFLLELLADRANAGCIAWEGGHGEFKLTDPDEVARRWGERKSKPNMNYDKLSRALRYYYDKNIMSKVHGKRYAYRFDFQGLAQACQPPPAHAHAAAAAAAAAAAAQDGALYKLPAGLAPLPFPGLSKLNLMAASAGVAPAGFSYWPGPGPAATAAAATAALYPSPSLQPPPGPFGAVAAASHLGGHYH
# In short: (§1)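 In yeast, human transcription factors were expressed with a GST fusion, then pulled down on glutathione beads and given DNA barcodes. Pooled with a tag-only sample, they were exposed to 200 nmole of a 16-mer random double-stranded DNA library (Tris/NaCl/DTT/glycerol buffer, room temperature, 30 min), washed, crosslinked with 0.1% formaldehyde, proximity-ligated using BsaI/T4 ligase for 1 h at 37 °C, PCR-amplified and read on an Illumina NextSeq500. Each hexamer's frequency of reads for a factor, divided by the matching frequency for the tag-only sample, gives the binding signal.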
# ETV5 = ETV5 (Homo sapiens, UniProt P41161 1-510); conditions: protein: recombinant; tags: N-terminal GST; dsDNA, one strand shown
# ETV5, sequence (P41161 whole entry): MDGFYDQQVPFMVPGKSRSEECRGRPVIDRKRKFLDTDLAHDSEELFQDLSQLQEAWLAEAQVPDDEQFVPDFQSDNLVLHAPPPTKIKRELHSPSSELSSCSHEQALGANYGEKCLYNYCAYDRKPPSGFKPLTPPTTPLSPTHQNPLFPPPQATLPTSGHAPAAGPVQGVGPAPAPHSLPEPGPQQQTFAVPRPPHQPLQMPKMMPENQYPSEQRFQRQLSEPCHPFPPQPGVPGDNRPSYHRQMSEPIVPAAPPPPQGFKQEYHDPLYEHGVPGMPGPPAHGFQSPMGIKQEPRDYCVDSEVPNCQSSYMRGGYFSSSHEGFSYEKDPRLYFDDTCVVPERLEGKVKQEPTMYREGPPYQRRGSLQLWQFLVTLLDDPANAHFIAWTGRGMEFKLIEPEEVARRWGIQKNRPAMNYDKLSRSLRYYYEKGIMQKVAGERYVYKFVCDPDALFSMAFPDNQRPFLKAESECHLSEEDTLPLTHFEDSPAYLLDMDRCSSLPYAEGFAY
# In short: as §1
# HSF1 = HSF1 (Homo sapiens, UniProt Q00613 1-529); conditions: protein: recombinant; tags: N-terminal GST; chain copies: 3; dsDNA, one strand shown
# HSF1, sequence (Q00613 whole entry): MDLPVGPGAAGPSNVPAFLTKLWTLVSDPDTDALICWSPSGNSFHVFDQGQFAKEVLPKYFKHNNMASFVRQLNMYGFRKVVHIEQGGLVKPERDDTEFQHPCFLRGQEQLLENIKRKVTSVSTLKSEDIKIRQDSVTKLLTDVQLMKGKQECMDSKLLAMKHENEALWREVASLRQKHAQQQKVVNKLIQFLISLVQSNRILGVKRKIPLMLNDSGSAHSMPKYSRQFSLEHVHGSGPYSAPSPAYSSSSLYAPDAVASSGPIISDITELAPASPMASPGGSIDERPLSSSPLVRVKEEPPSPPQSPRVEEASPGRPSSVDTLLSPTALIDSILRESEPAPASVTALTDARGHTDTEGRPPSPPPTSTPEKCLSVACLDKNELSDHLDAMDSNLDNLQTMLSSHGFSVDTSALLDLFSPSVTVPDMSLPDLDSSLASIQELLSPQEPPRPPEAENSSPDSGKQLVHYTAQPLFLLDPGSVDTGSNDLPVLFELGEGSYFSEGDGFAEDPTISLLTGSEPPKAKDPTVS
# In short: as §1
# SPIC = target: T2, SPIC (Homo sapiens, UniProt Q8N5J4 1-248); conditions: protein: recombinant; tags: N-terminal GST; dsDNA, one strand shown
# T2 sequence: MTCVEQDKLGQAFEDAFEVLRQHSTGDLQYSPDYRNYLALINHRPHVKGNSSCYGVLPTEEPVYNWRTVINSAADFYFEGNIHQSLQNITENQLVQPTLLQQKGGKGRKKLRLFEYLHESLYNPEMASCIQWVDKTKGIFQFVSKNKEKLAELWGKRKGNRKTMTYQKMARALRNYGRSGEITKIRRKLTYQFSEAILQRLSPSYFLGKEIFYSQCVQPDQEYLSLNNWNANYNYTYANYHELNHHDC
# In short: as §1
# ELF4 = ELF4 (Homo sapiens, UniProt Q99607 1-663); conditions: protein: recombinant; tags: N-terminal GST; dsDNA, one strand shown
# ELF4, sequence (Q99607 whole entry): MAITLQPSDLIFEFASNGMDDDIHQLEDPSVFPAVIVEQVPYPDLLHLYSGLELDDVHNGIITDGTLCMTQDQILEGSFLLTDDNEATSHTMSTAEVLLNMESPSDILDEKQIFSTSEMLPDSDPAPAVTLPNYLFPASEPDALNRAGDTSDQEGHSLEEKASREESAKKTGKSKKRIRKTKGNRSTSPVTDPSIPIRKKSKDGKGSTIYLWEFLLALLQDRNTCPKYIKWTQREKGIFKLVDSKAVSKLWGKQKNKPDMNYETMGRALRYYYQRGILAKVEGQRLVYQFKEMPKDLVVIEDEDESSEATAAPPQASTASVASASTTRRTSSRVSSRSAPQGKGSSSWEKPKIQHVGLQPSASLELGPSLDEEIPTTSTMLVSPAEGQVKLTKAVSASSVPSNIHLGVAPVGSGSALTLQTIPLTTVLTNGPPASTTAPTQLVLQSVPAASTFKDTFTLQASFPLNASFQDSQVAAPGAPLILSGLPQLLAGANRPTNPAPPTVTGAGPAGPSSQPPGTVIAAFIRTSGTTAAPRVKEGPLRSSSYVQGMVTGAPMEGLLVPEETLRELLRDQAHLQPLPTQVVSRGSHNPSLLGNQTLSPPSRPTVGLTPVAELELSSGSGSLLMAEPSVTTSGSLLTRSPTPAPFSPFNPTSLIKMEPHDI
# In short: as §1
# ELK4 = target: T3, ELK4 (Homo sapiens, UniProt P28324-2 1-405); conditions: protein: recombinant; tags: N-terminal GST; dsDNA, one strand shown
# T3 sequence: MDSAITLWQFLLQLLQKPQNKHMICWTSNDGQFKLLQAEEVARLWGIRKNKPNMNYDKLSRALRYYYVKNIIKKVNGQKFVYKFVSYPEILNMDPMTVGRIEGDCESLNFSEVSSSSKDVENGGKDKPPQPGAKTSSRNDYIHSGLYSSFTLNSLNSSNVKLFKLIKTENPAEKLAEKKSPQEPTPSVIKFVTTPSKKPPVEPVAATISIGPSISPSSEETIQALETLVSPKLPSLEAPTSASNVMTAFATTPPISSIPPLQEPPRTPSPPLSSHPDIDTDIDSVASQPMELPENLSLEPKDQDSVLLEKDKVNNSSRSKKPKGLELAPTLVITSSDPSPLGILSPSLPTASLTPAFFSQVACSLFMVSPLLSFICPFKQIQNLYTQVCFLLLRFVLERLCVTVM
# In short: as §1
# ETV2 = target: T4, ETV2 (Homo sapiens, UniProt O00321 1-342); conditions: protein: recombinant; tags: N-terminal GST; dsDNA, one strand shown
# T4 sequence: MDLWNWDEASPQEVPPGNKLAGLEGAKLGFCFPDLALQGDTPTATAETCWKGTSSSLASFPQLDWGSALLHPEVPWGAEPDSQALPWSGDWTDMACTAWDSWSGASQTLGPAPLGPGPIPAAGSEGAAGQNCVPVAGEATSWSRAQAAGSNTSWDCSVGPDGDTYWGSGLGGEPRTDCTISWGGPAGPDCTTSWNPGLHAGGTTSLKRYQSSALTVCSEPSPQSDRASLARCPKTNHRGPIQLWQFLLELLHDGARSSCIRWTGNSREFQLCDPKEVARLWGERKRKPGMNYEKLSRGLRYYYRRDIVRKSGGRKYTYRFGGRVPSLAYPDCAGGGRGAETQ
# In short: as §1
# ELF3 = target: T5, ELF3 (Homo sapiens, UniProt P78545 1-371); conditions: protein: recombinant; tags: N-terminal GST; dsDNA, one strand shown
# T5 sequence: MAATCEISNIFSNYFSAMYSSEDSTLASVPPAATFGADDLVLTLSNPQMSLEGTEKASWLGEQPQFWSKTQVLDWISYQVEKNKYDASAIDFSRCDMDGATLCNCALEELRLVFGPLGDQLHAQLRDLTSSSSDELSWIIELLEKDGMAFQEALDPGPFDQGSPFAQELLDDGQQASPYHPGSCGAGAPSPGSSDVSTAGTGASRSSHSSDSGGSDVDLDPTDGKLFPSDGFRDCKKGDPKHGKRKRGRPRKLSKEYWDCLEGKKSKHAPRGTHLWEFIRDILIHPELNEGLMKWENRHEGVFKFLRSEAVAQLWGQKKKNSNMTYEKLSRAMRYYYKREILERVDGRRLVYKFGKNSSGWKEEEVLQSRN
# In short: as §1
# CRX = CRX (Homo sapiens, UniProt O43186 1-299); conditions: protein: recombinant; tags: N-terminal GST; dsDNA, one strand shown
# CRX, sequence (O43186 whole entry): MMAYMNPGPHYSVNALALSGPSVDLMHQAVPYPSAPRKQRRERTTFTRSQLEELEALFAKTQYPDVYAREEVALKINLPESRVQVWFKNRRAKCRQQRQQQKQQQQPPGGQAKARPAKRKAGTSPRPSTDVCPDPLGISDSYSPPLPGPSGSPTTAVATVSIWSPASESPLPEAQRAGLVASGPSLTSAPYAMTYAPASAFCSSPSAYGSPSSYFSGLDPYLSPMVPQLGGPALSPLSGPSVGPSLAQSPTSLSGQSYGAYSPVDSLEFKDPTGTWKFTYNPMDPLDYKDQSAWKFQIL
# In short: as §1
# ETV1 = ETV1 (Homo sapiens, UniProt P50549 1-477); conditions: protein: recombinant; tags: N-terminal GST; dsDNA, one strand shown
# ETV1, sequence (P50549 whole entry): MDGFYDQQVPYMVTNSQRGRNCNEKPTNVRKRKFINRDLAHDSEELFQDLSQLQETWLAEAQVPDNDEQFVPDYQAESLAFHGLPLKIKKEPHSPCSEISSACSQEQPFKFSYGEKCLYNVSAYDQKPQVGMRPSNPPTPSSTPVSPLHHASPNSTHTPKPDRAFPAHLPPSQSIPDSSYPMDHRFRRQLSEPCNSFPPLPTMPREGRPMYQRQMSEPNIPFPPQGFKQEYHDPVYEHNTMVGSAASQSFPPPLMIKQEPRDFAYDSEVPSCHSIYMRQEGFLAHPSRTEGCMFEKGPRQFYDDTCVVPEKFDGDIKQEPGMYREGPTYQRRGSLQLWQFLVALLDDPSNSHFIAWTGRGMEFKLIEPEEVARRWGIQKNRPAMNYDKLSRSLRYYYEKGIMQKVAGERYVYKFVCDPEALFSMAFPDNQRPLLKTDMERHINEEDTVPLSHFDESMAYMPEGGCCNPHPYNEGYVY
# In short: as §1
# ERF = target: T6, ERF (Homo sapiens, UniProt P50548 1-548); conditions: protein: recombinant; tags: N-terminal GST; dsDNA, one strand shown
# T6 sequence: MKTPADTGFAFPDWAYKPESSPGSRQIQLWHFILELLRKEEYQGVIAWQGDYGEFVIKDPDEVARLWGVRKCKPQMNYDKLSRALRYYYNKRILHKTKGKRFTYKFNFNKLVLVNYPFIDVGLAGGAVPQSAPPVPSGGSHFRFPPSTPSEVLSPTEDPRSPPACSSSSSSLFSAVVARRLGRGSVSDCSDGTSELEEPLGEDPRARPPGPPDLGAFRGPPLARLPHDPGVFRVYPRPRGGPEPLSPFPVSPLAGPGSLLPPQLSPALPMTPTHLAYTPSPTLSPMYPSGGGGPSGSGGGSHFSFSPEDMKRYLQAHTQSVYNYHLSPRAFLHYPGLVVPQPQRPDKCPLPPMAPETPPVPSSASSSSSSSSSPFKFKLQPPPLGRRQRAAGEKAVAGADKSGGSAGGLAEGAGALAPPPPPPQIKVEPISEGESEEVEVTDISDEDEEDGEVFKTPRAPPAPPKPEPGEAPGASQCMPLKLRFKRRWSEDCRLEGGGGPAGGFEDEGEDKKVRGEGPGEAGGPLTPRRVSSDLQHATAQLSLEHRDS
# In short: as §1
# ETV3L = target: T7, ETV3L (Homo sapiens, UniProt Q6ZN32 1-361); conditions: protein: recombinant; tags: N-terminal GST; dsDNA, one strand shown
# T7 sequence: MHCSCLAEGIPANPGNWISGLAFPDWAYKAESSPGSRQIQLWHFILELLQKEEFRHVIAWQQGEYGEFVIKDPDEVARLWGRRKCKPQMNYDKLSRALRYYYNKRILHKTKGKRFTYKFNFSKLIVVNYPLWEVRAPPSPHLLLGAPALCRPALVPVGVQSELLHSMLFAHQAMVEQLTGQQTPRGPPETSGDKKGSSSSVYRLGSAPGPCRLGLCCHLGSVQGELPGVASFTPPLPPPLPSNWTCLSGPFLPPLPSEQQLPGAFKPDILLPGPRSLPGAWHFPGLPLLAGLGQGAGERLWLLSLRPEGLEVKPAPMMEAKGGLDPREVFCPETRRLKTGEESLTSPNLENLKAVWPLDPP
# In short: as §1
# ETS2 = target: T8, ETS2 (Homo sapiens, UniProt P15036 1-469); conditions: protein: recombinant; tags: N-terminal GST; dsDNA, one strand shown
# T8 sequence: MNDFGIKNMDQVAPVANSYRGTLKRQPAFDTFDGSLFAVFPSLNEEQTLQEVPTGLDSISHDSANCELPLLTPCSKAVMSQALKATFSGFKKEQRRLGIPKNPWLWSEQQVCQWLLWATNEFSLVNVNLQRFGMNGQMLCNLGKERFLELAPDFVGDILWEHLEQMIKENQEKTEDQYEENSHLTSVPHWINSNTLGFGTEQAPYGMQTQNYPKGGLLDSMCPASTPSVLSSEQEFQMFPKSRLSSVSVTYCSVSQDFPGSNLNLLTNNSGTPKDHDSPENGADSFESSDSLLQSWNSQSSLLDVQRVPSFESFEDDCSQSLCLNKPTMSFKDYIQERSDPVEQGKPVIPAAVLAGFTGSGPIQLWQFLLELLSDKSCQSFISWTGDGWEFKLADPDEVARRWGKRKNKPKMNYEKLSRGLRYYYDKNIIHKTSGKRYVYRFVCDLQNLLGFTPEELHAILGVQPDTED
# In short: as §1
# SPDEF = target: T9, SPDEF (Homo sapiens, UniProt O95238 1-335); conditions: protein: recombinant; tags: N-terminal GST; dsDNA, one strand shown
# T9 sequence: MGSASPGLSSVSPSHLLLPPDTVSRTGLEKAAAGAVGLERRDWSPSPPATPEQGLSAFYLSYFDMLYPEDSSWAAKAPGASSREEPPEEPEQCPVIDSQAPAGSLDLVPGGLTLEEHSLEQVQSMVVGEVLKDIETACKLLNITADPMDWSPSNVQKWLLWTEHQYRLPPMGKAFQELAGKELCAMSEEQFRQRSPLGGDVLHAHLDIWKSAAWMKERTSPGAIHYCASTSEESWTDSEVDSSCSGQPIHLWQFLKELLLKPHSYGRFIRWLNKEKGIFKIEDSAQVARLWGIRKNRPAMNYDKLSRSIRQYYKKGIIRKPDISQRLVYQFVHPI
# In short: as §1
# ETV7 = target: T10, ETV7 (Homo sapiens, UniProt Q9Y603 1-341); conditions: protein: recombinant; tags: N-terminal GST; dsDNA, one strand shown
# T10 sequence: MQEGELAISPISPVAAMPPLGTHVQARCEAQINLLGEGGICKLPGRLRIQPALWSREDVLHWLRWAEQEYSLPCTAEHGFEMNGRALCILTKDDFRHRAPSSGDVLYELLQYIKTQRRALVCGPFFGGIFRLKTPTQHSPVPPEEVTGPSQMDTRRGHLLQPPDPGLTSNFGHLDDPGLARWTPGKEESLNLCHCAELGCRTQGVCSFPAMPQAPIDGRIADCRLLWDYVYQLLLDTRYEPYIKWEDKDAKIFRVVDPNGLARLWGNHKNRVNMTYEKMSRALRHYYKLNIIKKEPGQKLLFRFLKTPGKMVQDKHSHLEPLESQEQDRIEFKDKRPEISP
# In short: as §1
# ELF5 = target: T11, ELF5 (Homo sapiens, UniProt Q9UKW6-2 1-255); conditions: protein: recombinant; tags: N-terminal GST; dsDNA, one strand shown
# T11 sequence: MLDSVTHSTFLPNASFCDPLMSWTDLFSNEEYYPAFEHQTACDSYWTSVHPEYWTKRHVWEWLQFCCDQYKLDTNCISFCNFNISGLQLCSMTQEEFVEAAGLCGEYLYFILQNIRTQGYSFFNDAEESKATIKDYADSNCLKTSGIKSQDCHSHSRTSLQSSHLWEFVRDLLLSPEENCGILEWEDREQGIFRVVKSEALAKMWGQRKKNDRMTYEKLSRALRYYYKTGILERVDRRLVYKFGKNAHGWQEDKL
# In short: as §1
# ETV3 = target: T12, ETV3 (Homo sapiens, UniProt P41162-2 1-143); conditions: protein: recombinant; tags: N-terminal GST; dsDNA, one strand shown
# T12 sequence: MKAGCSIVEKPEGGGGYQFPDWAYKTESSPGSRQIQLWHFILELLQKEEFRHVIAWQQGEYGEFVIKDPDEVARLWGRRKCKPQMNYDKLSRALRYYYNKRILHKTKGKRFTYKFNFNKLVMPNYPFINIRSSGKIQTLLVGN
# In short: as §1
# ETV6 = ETV6 (Homo sapiens, UniProt P41212 1-452); conditions: protein: recombinant; tags: N-terminal GST; dsDNA, one strand shown
# ETV6, sequence (P41212 whole entry): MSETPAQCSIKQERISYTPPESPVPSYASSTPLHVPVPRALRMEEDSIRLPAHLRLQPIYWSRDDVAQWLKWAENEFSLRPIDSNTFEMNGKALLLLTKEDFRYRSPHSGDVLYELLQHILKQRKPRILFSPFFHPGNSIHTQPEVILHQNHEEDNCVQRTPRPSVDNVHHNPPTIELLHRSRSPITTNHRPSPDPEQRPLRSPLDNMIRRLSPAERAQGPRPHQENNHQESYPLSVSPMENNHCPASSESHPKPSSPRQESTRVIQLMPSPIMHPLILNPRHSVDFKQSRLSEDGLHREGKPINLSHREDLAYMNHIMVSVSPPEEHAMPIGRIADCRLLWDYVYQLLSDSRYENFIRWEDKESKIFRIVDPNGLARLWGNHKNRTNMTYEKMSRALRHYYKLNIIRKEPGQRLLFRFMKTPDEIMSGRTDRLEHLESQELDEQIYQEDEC
# In short: as §1
sequence,measurement,setting,value
CATCTG,binding signal,FEV,"1.33 fold enrichment (6-mer frequency, TF over GST control)"
same,binding signal,ETV5,"1.2 fold enrichment (6-mer frequency, TF over GST control)"
same,binding signal,HSF1,"1.25 fold enrichment (6-mer frequency, TF over GST control)"
same,binding signal,SPIC,"1.28 fold enrichment (6-mer frequency, TF over GST control)"
same,binding signal,ELF4,"1.25 fold enrichment (6-mer frequency, TF over GST control)"
same,binding signal,ELK4,"1.39 fold enrichment (6-mer frequency, TF over GST control)"
same,binding signal,ETV2,"1.16 fold enrichment (6-mer frequency, TF over GST control)"
same,binding signal,ELF3,"1.37 fold enrichment (6-mer frequency, TF over GST control)"
same,binding signal,CRX,"1.15 fold enrichment (6-mer frequency, TF over GST control)"
same,binding signal,ETV1,"1.31 fold enrichment (6-mer frequency, TF over GST control)"
same,binding signal,ERF,"1.35 fold enrichment (6-mer frequency, TF over GST control)"
same,binding signal,ETV3L,"1.23 fold enrichment (6-mer frequency, TF over GST control)"
same,binding signal,ETS2,"1.24 fold enrichment (6-mer frequency, TF over GST control)"
same,binding signal,SPDEF,"1.23 fold enrichment (6-mer frequency, TF over GST control)"
same,binding signal,ETV7,"1.33 fold enrichment (6-mer frequency, TF over GST control)"
same,binding signal,ELF5,"1.23 fold enrichment (6-mer frequency, TF over GST control)"
same,binding signal,ETV3,"1.17 fold enrichment (6-mer frequency, TF over GST control)"
same,binding signal,ETV6,"1.11 fold enrichment (6-mer frequency, TF over GST control)"
